Measurements from PubChem BioAssay AID504467 (National Center for Advancing Translational Sciences (NCATS), 2011).
About 7,700 (2.3%) of roughly 330,000 compounds were called active. Not shown: some 26% with an inconclusive outcome. Calls come from the whole dose curve; as a rule, active = well fitted inhibition curve with a large enough effect; inconclusive = small, poorly fitted or top-dose-only effect, or effect the other way; inactive = flat fitted curve, though single readings scatter. The entries come from a sample that favours actives as a whole.

assay: qHTS screen for small molecules that inhibit ELG1-dependent DNA repair in human embryonic kidney (HEK293T) cells expressing luciferase-tagged ELG1; settings: HEK293T ELG1-luciferase reporter, luminescence, 16 h, DNA damage induced by 5-fluorouridine; series mostly up to 46.1 µM; activity change, negative = inhibition: at the top concentration; note: nearly all actives have a fitted effect of over 55% in size
From the text: NIH Molecular Libraries Probe Production Network [MLPCN] NIH Chemical Genomics Center [NCGC] MLPCN Grant: 1 R03 MH092164-01 Assay Provider: Kyungjae Myung, NHGRI, NIH Keywords: MLPCN, qHTS, NCGC, genotoxicity, cancer Assay Overview: Cancer cells divide rapidly compared to normal cells in the body. During cell division, cancer cells need to duplicate their genome by DNA replication. The failure of genome duplication leads to cancer cells' death. Therefore, inhibitors of DNA replication could specifically kill cancer cells. Based on this concept, many chemotherapeutic agents were developed and have been used to treat cancer patients. However, there are a limited number of agents available in the clinical setting, and some of those that do exist have low efficacy and severe side effects. Therefore, if we can find the compounds that effectively block DNA replication either by directly damaging DNA or by inhibiting other cellular mechanisms, the options for cancer treatment will be broadened. With this in mind, we developed a quantitative high-throughput ELG1-luciferase reporter gene assay. Small molecules that specifically block ELG1 function in response to DNA damage can be identified by monitoring the suppression of luciferase activity. Since ELG1 defines a pathway for repairing DNA damage, agents blocking ELG1 function can be used to sensitize cancer cells to chemotherapeutic agents whose mechanism of action involves the induction of DNA damage.
Assay Protocol Summary: For genotoxicity screening, 2,000 cells in 4 uL/well were dispensed into white, solid-bottom 1536-well plates using a solenoid-based dispenser. Following transfer of 1 uL 5-Fluorouridine and 23 nL compound or DMSO vehicle by a pin tool, the plates were incubated 16 hr at 37 °C and 5% CO2. 5 ul ONE-Glo (Promega) was then added to each plate and following a 30 min incubation at room temperature, luciferase activity was quantified on a ViewLux CCD-based plate reader.
% is set by controls: 0 for no effect and ±100 for the full control effect; potency is the fitted concentration of half-maximal effect.

Structure (SMILES) | activity change, negative = inhibition | Potency
COc1ccc(CC(NC(C)=O)C(=O)NC2CCN(C(=O)c3ccc(OC)c(OC)c3)CC2)cc1OC (configuration not stated) | 2.36% (inactive) | –
c1ccc2c(NCC3CCCO3)nc(-c3ccncc3)nc2c1 (configuration not stated) | – | 18.4 µM (active)
CC(=O)Nc1ccc(Nc2c3ccccc3nc3ccccc23)cc1 | -3.14% (inactive) | –
C=CCn1c(CSc2nc3ccccc3s2)nnc1SCC(=O)NCc1ccco1 | 4.59% (inactive) | –
NC(=O)C1CCN(C(=O)c2cn(-c3ccccc3)nc2-c2cccnc2)CC1 | 7.76% (inactive) | –
Cc1ccc(-c2csc(N3CCN(c4cc5c(cc4Cl)nc(-c4ccncc4)n5CCOCCO)CC3)n2)cc1 | -27.4% (inactive) | –
Cc1nc2ccccc2c(C)c1C(=O)c1ccc(F)cc1 | – | 14.6 µM (active)
O=S(=O)(c1ccc(F)cc1)N1CCN=C1SCc1cccc(F)c1 | 0.508% (inactive) | –
COCCN1C(=O)C(=O)/C(=C(/O)c2ccc(S(=O)(=O)N3CCCCC3)cc2)C1c1ccc(OC)c(OC)c1 (configuration not stated) | 6.1% (inactive) | –
Cc1ccc(C)c(N2CCN(C(=O)CCc3nc4ccccc4[nH]3)CC2)c1 | -4.67% (inactive) | –
Cc1cc2occ(CC(=O)NNC(=O)c3ccccc3F)c2cc1C | -5.46% (inactive) | –
COC(=O)[C@]1(S(=O)(=O)c2ccccc2)C[C@@H]2ON=C(c3ccc(OC)cc3)[C@@H]2C1 | 3.37% (inactive) | –
COc1ccc(CCNC(=S)N2CCN(S(=O)(=O)c3ccc(F)cc3)CC2)cc1 | 15.3% (inactive) | –
CCCN1C2CCCC1CC(NC(=O)c1cccc(OC)c1)C2 (configuration not stated) | -8.9% (inactive) | –
CC1CC(C)CN(CCCNC(=O)c2csc3c2CCCCC3)C1 (configuration not stated) | -3.73% (inactive) | –
CCCCC(=O)Nc1nc(C)c(-c2csc(Nc3ccc(Cl)cc3)n2)s1 | – | 20.6 µM (active)
CCN1CCN(c2ccc(S(=O)(=O)N3CCCCC3)cc2NC(=O)c2cccc(NC(C)=O)c2)CC1 | -0.31% (inactive) | –
O=C(CSc1nc2nccnc2c(=O)n1Cc1cccs1)Nc1ccccc1F | 15.3% (inactive) | –
O=C(c1cc2ccccc2o1)N1CCN(Cc2ccccc2)CC1 | 10.9% (inactive) | –
Cc1ccc(NC(=O)CN(C)C(=O)c2cccc(S(=O)(=O)N3CCCC3)c2)cc1 | 7.43% (inactive) | –
O=C(c1cccs1)N1CCN(Cc2ccc3c(c2)OCO3)CC1 | -19.8% (inactive) | –

Structure (SMILES) | activity change, negative = inhibition | Potency
O=S1(=O)CCC(NC(=S)SCc2ccccc2Br)C1 (configuration not stated) | 15.4% (inactive) | –
COc1ccc(CC(=O)NC2CCSc3ccccc32)cc1OC (configuration not stated) | -1.91% (inactive) | –
CC(C)Cn1c(N)c(C(=O)NCc2cccs2)c2nc3ccccc3nc21 | – | 9.2 µM (active)
CCCCn1c(N)c(N(CCOC)C(=O)c2oc3ccc(OC)cc3c2C)c(=O)[nH]c1=O | 12.6% (inactive) | –
Cc1ccc(CN2CC(C(=O)N3CCN(S(=O)(=O)c4ccccc4)CC3)CC2=O)cc1 (configuration not stated) | 3.98% (inactive) | –
O=C(Nc1ccc(S(=O)(=O)NCC2CCCO2)cc1)c1ccc(F)cc1 (configuration not stated) | -17.1% (inactive) | –
COc1ccc(CN2C(CC(=O)Nc3cccnc3)c3ccc(C(F)(F)F)cc3S2(=O)=O)cc1 (configuration not stated) | -8.14% (inactive) | –
CCCCCc1c(C)nc(N2CCN(Cc3ccc4c(c3)OCO4)CC2)[nH]c1=O | -15.9% (inactive) | –
O=C1C=CN2CCCC2CC1 (configuration not stated) | 3.43% (inactive) | –
Cc1ccc(NC(=S)NCCc2ccc(Cl)cc2)c(C)c1 | 1.86% (inactive) | –
COc1ccc(C(C)=O)cc1COc1ccc(Cl)c(C)c1 | -6.19% (inactive) | –
Cc1cccc(S(=O)(=O)N2CN(CC3CCCO3)c3nc4ccccc4nc32)c1 (configuration not stated) | 3.28% (inactive) | –
O=C(Cc1ccccc1Cl)N1CCN(c2ccccn2)CC1 | -17.5% (inactive) | –
COc1cc(NC(=O)C2=CC(c3ccco3)=NS(=O)(=O)N2C)cc(OC)c1OC | -1.38% (inactive) | –
CCOC(=O)CN(Cc1ccc(OC)c(OC)c1)S(=O)(=O)c1ccc(OC)cc1 | 3.12% (inactive) | –
Fc1ccc(/C=N/n2c(COc3ccccc3)n[nH]c2=S)cc1 | -4.36% (inactive) | –
CCOC(=O)N1CCN(C(=O)c2cc3c(-c4ccc(Cl)cc4)nn(C)c3s2)CC1 | -25.1% (inactive) | –
CC(C)(C)OC(=O)C[C@@H]1C/C=C\C[C@@H](CC(=O)N[C@@H](CO)Cc2ccccc2)C(=O)N2CCC[C@H]2COC1=O | -0.459% (inactive) | –
Cc1ccccc1C(=O)N1CCC(C(=O)Nc2ccc(S(=O)(=O)N(C)C(C)C)cc2)CC1 | – | 16.4 µM (active)
COC(=O)[C@]1(Cc2ccccc2)N[C@H](CN(C)S(=O)(=O)c2ccc(F)cc2)[C@@H]2C(=O)N(Cc3ccccc3)C(=O)[C@@H]21 | -21.5% (inactive) | –
O=C(CC(O)(C(F)(F)F)C(F)(F)F)Nc1ccc(Cl)c(Cl)c1 | – | 4.11 µM (active)

Structure (SMILES) | activity change, negative = inhibition | Potency
CC(Oc1cc2oc(=O)c3c(c2cc1Cl)CCCC3)C(=O)NCc1ccncc1 (configuration not stated) | -16.7% (inactive) | –
COc1ccc(C(=O)Nc2ccccc2C(=O)NCc2ccco2)cc1 | -5.84% (inactive) | –
Cc1ccc2cc(C)c(N3CCN(c4ccc(F)cc4)CC3)nc2c1 | 2.56% (inactive) | –
COc1ccc(NC(C)=O)cc1NC(=O)CN1CCN(c2ccccn2)CC1 | 9.16% (inactive) | –
O=c1oc2ccc(C#CC3(O)CCCCC3)cc2cc1-n1cc(-c2ccsc2)nn1 | 19.7% (inactive) | –
Cc1cc(C)c(-c2csc(NC(=O)CCCc3nc4ccccc4c(=O)[nH]3)n2)c(C)c1 | – | 5.17 µM (active)
COc1ccc(S(=O)(=O)/N=C2\C=C(NS(=O)(=O)c3ccccc3)C(=O)c3ccccc32)cc1 | – | 23.1 µM (active)
COc1cccc(NC(=O)CSc2nnc(C3CCCCC3)n2N)c1 | 19.8% (inactive) | –
COc1cccc(N(CC(=O)Nc2cccc(F)c2)S(C)(=O)=O)c1 | 0.188% (inactive) | –
NC(=O)c1nsc(C(=O)N(CCCN2CCOCC2)C(C(=O)NC2CCCCC2)c2ccc(Cl)cc2)c1N (configuration not stated) | 5.9% (inactive) | –
CCCSC(=S)NC1CCS(=O)(=O)C1 (configuration not stated) | – | 23.1 µM (active)
Cc1ccc(S(=O)(=O)Nc2nc3ccccc3s2)cc1[N+](=O)[O-] | 0.096% (inactive) | –
COc1ccc(-c2[nH]nc3c2C(c2ccncc2)C(C#N)=C(N)O3)cc1 (configuration not stated) | 0.962% (inactive) | –
Cc1oc2c(c1C(=O)N1CCOCC1)C(=O)c1ccccc1C2=O | – | 4.61 µM (active)
COc1ccc(OC)c(C(=O)CSc2nnc(-c3cccs3)o2)c1 | 25.4% (inactive) | –
Cc1ccc(Nc2nc(-c3sc(NC(=O)c4ccccc4)nc3C)cs2)cc1 | -1.44% (inactive) | –
COCCn1c(SCC(=O)Nc2cc(Cl)ccc2OC)nc2c(c1=O)SC(C)C2 (configuration not stated) | – | 25.9 µM (active)
O=C(NC(=S)Nc1ccc(S(=O)(=O)N2CCOCC2)cc1)c1ccccc1[N+](=O)[O-] | 5.03% (inactive) | –
CCC(C)Sc1nc2c(c(=O)[nH]c(=O)n2C)n1CC(O)COc1cccc2ccccc12 (configuration not stated) | – | 8.2 µM (active)
Cc1nc2ccccc2c(=O)n1-c1ccc(F)c(NC(=O)c2cccs2)c1 | -29.9% (inactive) | –
